Screening data: PubChem, National Center for Advancing Translational Sciences (NCATS)
A selection: hits, their analogues and other compounds. The true share with any hit is near 2.9%.
IP6K1 inh: IP6K1 kinase inhibition; Q92551; IP6K1 kinase, ADP-Glo luminescence, 2 h; hits give low values; activity change, % (series mostly up to about 58 µM); actives 0.81% (n = 140,000); AID 1645851; in the data active = activity change below about -25%; also: % is scaled to controls: 0 for no effect and ±100 for the full control effect
Target sequence (Q92551 whole entry, looked up): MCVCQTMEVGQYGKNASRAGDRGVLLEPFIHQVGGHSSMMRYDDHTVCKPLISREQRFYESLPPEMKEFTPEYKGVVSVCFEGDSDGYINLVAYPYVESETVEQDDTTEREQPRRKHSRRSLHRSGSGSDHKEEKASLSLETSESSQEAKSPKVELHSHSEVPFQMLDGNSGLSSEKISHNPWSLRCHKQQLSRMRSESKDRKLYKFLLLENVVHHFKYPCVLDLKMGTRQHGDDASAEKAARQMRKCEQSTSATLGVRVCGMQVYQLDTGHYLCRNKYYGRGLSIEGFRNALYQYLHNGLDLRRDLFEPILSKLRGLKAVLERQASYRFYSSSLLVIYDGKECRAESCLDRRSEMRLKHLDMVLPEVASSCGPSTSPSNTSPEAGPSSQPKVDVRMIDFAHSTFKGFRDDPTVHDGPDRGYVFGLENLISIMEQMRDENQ
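ADP-Glo luminescence measures ADP made by human IP6K1 during a 2 h RT reaction with ATP/IP6 (mix at 1.3 mM/130 uM); top library doses 57.5 and 19.1 uM final.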
SNCA expr inh: SNCA gene expression inhibition. HEK-293 SNCA-luciferase knock-in, luminescence, 24 h. Potency, µM (doses to about 57.2 µM), inactives show at the top dose activity change, negative = inhibition, most hits filed as inhibitors. actives 0.17% (n = 140,000). AID 1671194;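 also: potency is read from the fitted curve at half-maximal effect; plate controls were DMSO cells for no effect and cell-free wells for full effect; nearly all actives have a fitted effect of over 45% in size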
HEK293 viab: counter-screen for SNCA expression inhibitors: cell viability; HEK-293-SNCA-luc viability, GF-AFC fluorescence, 24 h; Potency, µM (highest dose often 57.1 µM), for inactives: at the top dose activity change, negative = cytotoxicity, actives largely listed as cytotoxic; actives 0.12% (n = 150,000); AID 1671193;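 also: potency is read from the fitted curve at half-maximal effect; 0% = DMSO-treated cells and -100% = medium-only wells without cells; nearly all actives have a fitted effect of over 30% in size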
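Cytotoxicity counterscreen: after 24 h compound treatment of genome-edited SNCA-luciferase HEK-293 cells, live-cell protease substrate GF-AFC read by fluorescence after 30 min; activity scaled between DMSO (0%) and medium-only (-100%), curves Hill-fitted.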
KDM5B inh: blocks human KDM5B histone demethylase activity. Q9UGL1. KDM5B demethylase, FDH-coupled NADH fluorescence (FDH is formaldehyde dehydrogenase). Potency, µM (series often up to 57.7 µM), usual class: inhibitors. actives 2.6% (n = 220,000); also: potency is read from the fitted curve at half-maximal effect; 0% is about no effect; nearly all actives have a fitted effect of over 70% in size
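qHTS format, multiple compound concentrations. Buffer 50 mM HEPES pH 7.5/0.01% Tween-20; 200 nM KDM5BΔAP final; 10 min compound preincubation; substrate-mix levels 12.5 µM peptide, 25 µM α-KG, 0.25 mM NAD⁺; 30 min RT; ΔRFU.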
IP6K1 inh cnf: human IP6K1 inhibition, confirmatory; shares compounds with IP6K1 inh; actives 13% (n = 1,200); recombinant IP6K1 kinase, ADP-Glo luminescence, 2 h; Potency, µM (top dose mostly 49 µM), for the others: at the highest dose activity change, negative = inhibition, hits mostly inhibitors; also: potency is read from the fitted curve at half-maximal effect; % is scaled to controls: 0 for no effect and ±100 for the full control effect; nearly all actives have a fitted effect of over 65% in size
* marks the source's active call; other numbers are inactive results; [ ] = another dose, or the depositor's remark. Unless noted, calls follow the shape of the dose curve; as a rule, active = well fitted curve in the direction sought with a large enough effect; inconclusive = small, poorly fitted or top-dose-only effect, or another doubt; inactive = no such curve, though single readings can be large; an effect the other way counts as inactive or inconclusive.

What do the screens show for `CC[n+]1c(-c2ccccc2)c2cc(N)ccc2c2ccc(N)cc21`?
IP6K1 inh: -52*; SNCA expr inh: -39%[25.6 µM]; HEK293 viab: -17%[23.9 µM]; IP6K1 inh cnf: inconclusive

How did N[C@@H](Cc1ccc(Oc2cc(I)c(O)c(I)c2)c(I)c1)C(=O)O do in these assays?
IP6K1 inh: -54*; SNCA expr inh: 15%[25.6 µM]; HEK293 viab: 21%[23.9 µM]; IP6K1 inh cnf: inconclusive

Results for COc1ccc(-c2cc([C@H]3CN4CC[C@H]3C[C@@H]4COC(=O)NC3CCCCC3)nc(C)n2)cc1 ?
IP6K1 inh: 9; SNCA expr inh: 1%; HEK293 viab: 0%; KDM5B inh: inactive

Results for COc1cc2c(cc1Oc1ccccc1)NC(=O)C21CCN(c2ncccn2)CC1 ?
IP6K1 inh: -14; SNCA expr inh: -47%[87.6 µM]; HEK293 viab: -16%[87.6 µM]; KDM5B inh: inconclusive

Results for CC(=O)Nc1ccc(S(=O)(=O)NC[C@H]2C[C@@H]3CCN2C[C@@H]3c2cc(-c3ccccc3Br)nc(C)n2)cc1 ?
IP6K1 inh: 8; SNCA expr inh: 9%; HEK293 viab: -7%; KDM5B inh: inactive

What do the screens show for `Cc1ccc(-c2ccccc2CN2CCN(C(=O)Cc3ccc(F)cc3)CC2)cc1Cl`?
IP6K1 inh: -4; SNCA expr inh: inconclusive; HEK293 viab: -3%[12.5 µM]

Results for COc1cc2c(cc1OCC1CC1)NC(=O)C21CCN(c2ccnc(C)n2)CC1 ?
IP6K1 inh: -16; SNCA expr inh: -8%[87.6 µM]; HEK293 viab: -16%[87.6 µM]; KDM5B inh: inactive

How did CC1=C(O)C(=O)C=C2C1=CC=C1[C@@]2(C)CC[C@@]2(C)[C@@H]3C[C@](C)(C(=O)O)CC[C@]3(C)CC[C@]12C do in these assays?
SNCA expr inh: 7.6µM*; HEK293 viab: 22µM*

How did COc1cc2c(cc1OCC1CC1)NC(=O)C21CCN(Cc2ccccc2O)CC1 do in these assays?
IP6K1 inh: -3; SNCA expr inh: -17%[87.6 µM]; HEK293 viab: -11%[87.6 µM]; KDM5B inh: inactive

What do the screens show for `OCCNc1cc(N2CC[C@@]3(O)CCNC[C@H]3C2)ncn1`?
IP6K1 inh: 7; SNCA expr inh: 9%; HEK293 viab: 3%; KDM5B inh: inactive

How did c1cnc(N2CC[C@@]3(CCCNC3)C2)nc1 do in these assays?
SNCA expr inh: -14%; HEK293 viab: -3%

Results for CC[C@H]1CN2CC[C@H]1C[C@@H]2CNC(=S)Nc1ccc(N(C)C)cc1 ?
IP6K1 inh: -33*; SNCA expr inh: 32%[87.6 µM]; HEK293 viab: -10%[87.6 µM]; KDM5B inh: inactive; IP6K1 inh cnf: -11%

Results for COCC1(CNC2CCN(C)CC2)C[C@@H](O)[C@@H](O)C1 (stereo partly drawn) ?
IP6K1 inh: 9; SNCA expr inh: 8%[87.6 µM]; HEK293 viab: 1%[87.6 µM]; KDM5B inh: inactive

Results for O=C1Nc2ccccc2O[C@H]2C[C@@H]1N(Cc1ccccn1)C2 ?
IP6K1 inh: -17; SNCA expr inh: 15%[87.6 µM]; HEK293 viab: 2%[87.6 µM]; KDM5B inh: inactive

Results for CCN(CC)C(=O)[C@@H]1C=C2c3cccc4[nH]cc(c34)C[C@H]2N(C)C1 ?
IP6K1 inh: -72*; SNCA expr inh: 16%[87.6 µM]; HEK293 viab: 58%[87.6 µM]; IP6K1 inh cnf: 2%

What do the screens show for `Cc1cnc(CCN)n1CC1CC1`?
IP6K1 inh: -4; SNCA expr inh: 1%; HEK293 viab: inconclusive; KDM5B inh: 7.9µM*

How did COc1cc2c(cc1OCC1CC1)NC(=O)C21CCN(c2ncc(F)cn2)CC1 do in these assays?
IP6K1 inh: -24; SNCA expr inh: -25%[87.6 µM]; HEK293 viab: -1%[87.6 µM]; KDM5B inh: inactive

How did O=C1c2ccccc2C(=O)C1C(=O)C(c1ccccc1)c1ccccc1 do in these assays?
IP6K1 inh: -28*; SNCA expr inh: -43%[25.6 µM]; HEK293 viab: -10%[23.9 µM]; IP6K1 inh cnf: inconclusive

How did COc1cc2c(cc1Oc1ccccc1)NC(=O)C21CCN(c2nc(C)cnc2C)CC1 do in these assays?
IP6K1 inh: -32*; SNCA expr inh: inconclusive; HEK293 viab: inconclusive; KDM5B inh: 32µM*; IP6K1 inh cnf: inconclusive

Results for CCCCCOc1cc2c(cc1-c1cc(/C=C/C(=O)O)ccc1O)C(C)(C)CCC2(C)C ?
IP6K1 inh: -27*; HEK293 viab: inconclusive; IP6K1 inh cnf: inconclusive

What do the screens show for `CN1CCc2cc3c(cc2C1C1OC(=O)c2c1ccc1c2OCO1)OCO3` (stereo not drawn)?
IP6K1 inh: 1; HEK293 viab: 9%

How did COCCn1c(C)cc(C(=O)N2[C@H]3CC[C@@H]2c2cnc(-c4ccc(F)cc4)nc2C3)c1C do in these assays?
IP6K1 inh: 12; SNCA expr inh: 25µM*; HEK293 viab: inconclusive; KDM5B inh: inactive

How did COc1ccc([C@@H]2CN(C(=O)Cc3nonc3C)[C@@H]3C4CCN(CC4)[C@@H]32)cc1 do in these assays?
IP6K1 inh: -38*; SNCA expr inh: -2%; HEK293 viab: -1%; KDM5B inh: inactive; IP6K1 inh cnf: -15%

What do the screens show for `COc1nn(CSP(=S)(OC)OC)c(=O)s1`?
IP6K1 inh: -46*; SNCA expr inh: -35%; HEK293 viab: inconclusive; IP6K1 inh cnf: 10µM*

What do the screens show for `Cc1nnc2n1CCC(NC(=O)c1nn(C)c3ccccc13)CC2` (stereo not drawn)?
IP6K1 inh: 11; SNCA expr inh: 0%; HEK293 viab: 10%; KDM5B inh: inconclusive

Results for N#Cc1nn(-c2c(Cl)cc(C(F)(F)F)cc2Cl)c(N)c1S(=O)C(F)(F)F (stereo not drawn) ?
IP6K1 inh: -41*; SNCA expr inh: 23%[25.6 µM]; HEK293 viab: -24%[23.9 µM]; IP6K1 inh cnf: inconclusive

Results for CC[C@]1(O)CC[C@H]2[C@@H]3CCC4=CCCC[C@@H]4[C@H]3CC[C@@]21C ?
IP6K1 inh: -28*; SNCA expr inh: -3%[25.6 µM]; HEK293 viab: -21%[23.9 µM]; IP6K1 inh cnf: inconclusive

Results for COc1cc2c(cc1OCC1CC1)NC(=O)C21CCN(c2nc(C)cnc2C)CC1 ?
IP6K1 inh: -32*; SNCA expr inh: 4%[87.6 µM]; HEK293 viab: -14%[87.6 µM]; KDM5B inh: inactive; IP6K1 inh cnf: -19%

How did CCOP(=S)(OCC)Oc1ccc2c(C)c(Cl)c(=O)oc2c1 do in these assays?
IP6K1 inh: -52*; SNCA expr inh: -2%[25.6 µM]; HEK293 viab: -16%[23.9 µM]; IP6K1 inh cnf: 6.5µM*

What do the screens show for `O=C(C1CCCCC1)N1C[C@@H]2C[C@H](C1)c1ccc(-c3cccc(C(F)(F)F)c3)c(=O)n1C2`?
IP6K1 inh: 14; SNCA expr inh: 0%; HEK293 viab: -11%; KDM5B inh: 32µM*

How did CC[C@H]1CN2CC[C@H]1C[C@@H]2CNC(=O)Nc1ccc(C(C)(C)C)cc1 do in these assays?
IP6K1 inh: 4; SNCA expr inh: -22%[87.6 µM]; HEK293 viab: 1%[87.6 µM]; KDM5B inh: inactive

Results for CN1CCN(C(=O)Cc2c[nH]c3ncc(-c4ccc5c(c4)OCO5)cc23)CC1 ?
IP6K1 inh: -27*; SNCA expr inh: -19%[87.6 µM]; HEK293 viab: 12%[87.6 µM]; KDM5B inh: inconclusive; IP6K1 inh cnf: inconclusive

How did O=C(Nc1ccccc1)Nc1ccc2n(c1=O)C[C@H]1C[C@@H]2CN(C(=O)c2ccccc2)C1 do in these assays?
IP6K1 inh: -2; SNCA expr inh: 77%[87.6 µM]; HEK293 viab: -10%[87.6 µM]; KDM5B inh: inconclusive
